Source: ChEMBL document CHEMBL3988442, “University of Dundee, Small-Polar-MMV Screening Library” (2021)
Screen size: about 48,000 compounds; about 13,000 (27%) showed an effect of 50% or more. This is one part of the list.

test system: Wolbachia pipientis; assay: Anti-Wolbachia Cell-Based Screen; type: functional; design: scale not given: in the data most compounds retested in dose-response had high values; conditions: 5 µM

Compound | Percent Effect
CCCS(=O)(=O)NCC(C)c1ccc(F)c(F)c1 (configuration not stated) | -6.211%
CC(C)N1CCC(C(=O)N2CCCN(c3ccccc3)CC2)CC1 | 106.5%
COc1cccc(CN(C)Cc2nc3cc(C)ccc3[nH]2)c1O | 1.617%
Cc1ccc(C(=O)NCC(O)c2ccc(Cl)s2)c(=O)[nH]1 (configuration not stated) | -29.35%
Cc1ccc(CN2CC[C@H]3C[C@H](c4nc(C5CC5)cs4)O[C@@H]3C2)o1 | 7.352%
CN(C)C(=O)C1CCCN1c1ccnc2ccsc12 (configuration not stated) | -11.69%
N#Cc1cccnc1Oc1cc(F)c(CN2CCCC2)c(Cl)c1 | 85.58%
Cc1ccc(NC(=O)CCc2ccco2)cc1N1CCOC1=O | -14.01%
O=C(CCCn1cncn1)N1CCC2(CCCNC2=O)C1 (configuration not stated) | -3.772%
CC1=N[C@@]2(CC[C@@H]3CN(C(=O)NCC(C)C)C[C@@H]32)C(=O)N1C | 7.686%
Cc1noc([C@H]2C[C@H]3OCC[C@H]3N(C3CCC3)C2)n1.O=C(O)C(F)(F)F | 110.4%
CC(C)=CCC/C(C)=C\CNCc1ccco1 | -4.355%
CC(C)Cc1noc(CNc2ccccc2CC(=O)N(C)C)n1 | 7.405%
CC1CCCCN1S(=O)(=O)NCCN/C(O)=C1/N=CC=CC1=O (configuration not stated) | -4.587%
CCn1ccnc1CN1CCN(Cc2ccc(C)o2)[C@@H]2CS(=O)(=O)C[C@@H]21 | 98.63%
Fc1cc(Oc2ccc(C(F)(F)F)cn2)cc(F)c1CN1CCCC1 | -0.6803%
O=C(CCN1CCC(c2cc3ccccc3[nH]2)CC1)N1CCOCC1 | -13.23%
Cc1cc(CN(C2CC2)C(C)C(C)C)on1 (configuration not stated) | 26.3%
CCOc1nnc(CN(Cc2ccccc2)CC(O)c2ccco2)s1 (configuration not stated) | 2.067%
CN(C)CCN1CC(C(=O)N2CCC(c3cc(=O)[nH]cn3)CC2)CC1=O (configuration not stated) | 11.42%
CC(C)N(C)Cc1ncn2c1CN(S(=O)(=O)c1cccs1)CCC2.O=C(O)C(F)(F)F | 2.779%
CC(=O)N1CCC(Oc2ccc(Cl)cn2)CC1 | -4.055%

Compound | Percent Effect
Fc1ccccc1CN(CCCn1ccnc1)CC1CCOC1.O=C(O)CC(O)(CC(=O)O)C(=O)O (configuration not stated) | 96.39%
Cc1cc(C)n(CC2CCCN2C(=O)c2ccc3c(c2)OCO3)n1 (configuration not stated) | 14.69%
O=C(O)C(F)(F)F.O=C(O)C(F)(F)F.O=C(O)C(F)(F)F.c1cc(CN2C[C@@H]3OCCN(CCN4CCCC4)[C@@H]3C2)co1 | -5.454%
Cn1cc(C2CCCN2C(=O)c2cn(-c3ccccc3)nn2)cn1 (configuration not stated) | 82.94%
Cc1cccc(N2CC3(COCCN(c4ccncn4)C3)OCC2=O)c1 (configuration not stated) | -13.92%
Cc1cccc(NC(=O)N2CCn3cnc(COCC4CC4)c3C2)c1 | 96.57%
c1ccc(CN2CCN(Cc3cnc(C4CCCCO4)nc3)CC2)cc1 (configuration not stated) | 181.4%
Cc1nc(C)c(S(=O)(=O)NC(=O)c2ccsc2)s1 | 101.1%
O=C(CCc1nc(Cl)n[nH]1)NC1CCCN(C2Cc3ccccc3C2)C1 (configuration not stated) | -44.69%
COc1ccc(C)cc1S(=O)(=O)NCCC(O)c1ccccc1 (configuration not stated) | -7.148%
CCOC(=O)[C@H]1[C@@H](O)C(=O)N(C)C12CCN(C(=O)c1ccccc1)CC2 | 113.3%
Cc1noc(C)c1CN(Cc1ccccc1)C(C)C | -1.884%
Cc1ccc(-n2nnc(CC(=O)N3CCOCC3)c2C)cc1 | -5.261%
Cc1nc(CN(C)C2CCCN(c3cccnn3)C2)no1 (configuration not stated) | -8.023%
COc1ccc(C(C#N)NC(=O)Cc2ccc(F)c(F)c2)c(OC)c1 (configuration not stated) | 86.82%
O=C(Cc1ccsc1)N1CCC(O)(CN2CCc3ccccc3C2)C1 (configuration not stated) | 104.8%
COc1ccc(N2CCN(C(=O)Cn3nc(C)c(C)c3C)C(C)C2)cc1 (configuration not stated) | -0.23%
O=C(NCc1csc2ccc(Cl)cc12)c1cc2n(n1)CCNC2 | 87.95%
CC1CN(C)CCN1C(=O)c1cnc2onc(CC(C)(C)C)c2c1 (configuration not stated) | 4.024%
OCCN1CCN(Cc2cn(-c3ccccc3)nn2)CC1 | -6.326%
O=C(O)CCc1cc2n(n1)CCN(Cc1cnc(N3CCCC3)nc1)C2 | -15.82%
O=C1CCCCN1Cc1cccc(NC(=O)N2CCSCC2)c1 | 7.58%

Compound | Percent Effect
CCC(=O)N1CCCCC1c1nc(N(C)C)ncc1-c1cc(C)no1 (configuration not stated) | 127.9%
CCOc1nnc(CN2CCC(c3cc4ccccc4[nH]3)CC2)s1 | -12.75%
CC(=O)N1[C@H](Cn2cncn2)C[C@@H]2CN(c3ncccn3)CC[C@@H]21 | -1.924%
O=C1CC(c2cccs2)Cc2nc(O)c(C(=O)N3CCCC3)cc21 (configuration not stated) | -9.305%
Cc1ccc(-c2nc(CN(Cc3ccco3)C3CCS(=O)(=O)C3)cs2)o1 (configuration not stated) | 9.055%
CS(=O)(=O)c1ccccc1N[C@@H]1c2ccccc2C[C@@H]1O | -8.17%
Cc1cnc(N2CCC3(CCCN(c4ccc(C)nn4)C3)C2)nc1 (configuration not stated) | -1.521%
COCC1(CNC(=O)Nc2cc(F)ccc2OC)CCCC1 | -0.947%
COc1ncc(C2CC(=O)NCc3nc4ccccn4c32)cn1 (configuration not stated) | 2.979%
Cc1ncc2c(n1)CCCC2NC(=O)c1ccncc1 (configuration not stated) | 4.921%
Cc1cc(-c2nn(C)c(Cl)c2CN2CCOC(C(=O)O)C2)no1 (configuration not stated) | -7.215%
COc1ccc(CN2CC[C@H]3O[C@@H](C(=O)NCC4CC4)CC[C@H]32)cc1.O=C(O)C(F)(F)F | 93.13%
N#Cc1cccnc1NCc1ccc(S(=O)(=O)NCC2CCCO2)cc1 (configuration not stated) | 8.527%
CCNc1ncc(C(=O)NCc2csc(-c3cnccn3)n2)cn1 | -2.125%
CCc1cnc(CN(C)C2CCN(CCc3ccccn3)C2)o1 (configuration not stated) | -9.613%
COCCN1C[C@@H]2CN(S(=O)(=O)c3cccs3)C[C@@H]2C1=O | -21.25%
Fc1ccc(CN2CCCC3(COCCN(Cc4c[nH]nn4)C3)C2)cc1.O=C(O)C(F)(F)F.O=C(O)C(F)(F)F (configuration not stated) | -5.043%
Cn1ccc2c(cnc3nc(-c4ccncc4)nn32)c1=O | 109.5%
CNc1nc(N2CCN(CC=C(C)C)C(CCO)C2)nc2c1CCC2 (configuration not stated) | -3.074%
Cc1nnc(CN2CCCC2c2ccsc2)o1 (configuration not stated) | 42.12%
O=C(O)C(F)(F)F.O=C1NC2(CCN(C(=O)N3CCOCC3)CC2)CC1c1cccnc1 (configuration not stated) | 179.1%
Cl.Cl.OC(CN1CCN(Cc2cc(F)cc(F)c2)CC1)C1CC1 (configuration not stated) | -3.47%

Compound | Percent Effect
COc1cccc(OCC2CCCN(C(=O)CCc3cc(O)no3)C2)c1 (configuration not stated) | -4.281%
Cc1nn(C)c(Cl)c1C1CCCN1C(=O)c1ccc2c(c1)OCO2 (configuration not stated) | 4.266%
CN(C)C(=O)[C@H]1C[C@@H]2CN(S(=O)(=O)c3ccccc3)C[C@H]1O2 | 1.569%
Cc1nc(CN2CCC(CNC(=O)Nc3ccccn3)CC2)oc1C | 15.98%
Cn1cccc1-c1cc(C(=O)NCCCc2csc(N)n2)[nH]n1 | -5.944%
Cc1nn(C)c2cnn(C(C)C(=O)NCc3cccnc3)c12 (configuration not stated) | 10.06%
CCOc1ncnc2c1CCN(S(=O)(=O)C1CC1)CC2 | 10.58%
CNC(=O)NCC(CO)Cc1ccccc1OC(F)(F)F (configuration not stated) | 119.9%
CNC(=O)[C@@H](C1CC1)N1CCC[C@H]1C(=O)NCC(C)C.Cl | 5.18%
CCC(NS(=O)(=O)c1ccc(C(=O)NC2CC2)cc1)c1cnn(C)c1 (configuration not stated) | 100.7%
CCN1CCN(c2ncc(-c3cc(C)no3)c(-c3ccc(C)s3)n2)CC1 | -7.299%
Fc1cccc(NCc2ncc[nH]2)c1 | -11.31%
NC(=O)CCN(CC(=O)NCc1ccccn1)c1ccc(F)cc1 | 119%
Cl.Fc1ccc(Cc2cnc(C3CCCN3)cn2)cc1 (configuration not stated) | 101.6%
O=S(=O)(c1cccs1)N1CCCCC1c1ccn[nH]1 (configuration not stated) | 120.2%
O=C(c1ccccc1N1CCOCC1)N1CCCC(n2cccn2)C1 (configuration not stated) | -2.451%
Cc1nn(C)cc1-c1nn2c(C(F)(F)F)nnc2s1 | 115.5%
CCn1nc(C)c(CNC(=O)c2cn(CC3CCCO3)nn2)c1C (configuration not stated) | 113.5%
OCCc1cn(CC2CCCN(Cc3nccs3)C2)nn1 (configuration not stated) | -2.093%
CN1C[C@H]2CN(Cc3cccc(OC(F)(F)F)c3)CCN2C1=O | -0.9762%
CN(Cc1ccc([S+](C)[O-])cc1)c1cncc(Cl)n1 (configuration not stated) | -12.95%
NC(=O)NCC1CCCCN1C(=O)c1ccc(Br)s1 (configuration not stated) | 13.78%

Compound | Percent Effect
CCCNC(=O)CCNC(=O)N1CCc2c(F)ccc(F)c2C1 | -1.074%
COc1ccc(Br)c(C(=O)N2CCC(c3n[nH]c(C4CC4)n3)CC2)c1 | 9.985%
Cc1ccc(C(=O)N2CCC3(CCN(Cc4ccccn4)C3=O)C2)cn1 (configuration not stated) | 76.19%
CC(C)CN1CCC(NC(=O)c2ccc(F)cc2I)CC1 | 2.48%
c1ccc2oc(N3CCC(c4nncn4C4CC4)CC3)nc2c1 | -9.735%
CN(C)c1ccc2c(c1)CN(C(=O)c1cnccn1)C2c1cnco1 (configuration not stated) | 6.67%
CC(Cn1cccn1)NCC(=O)NC1(C#N)CCCCC1 (configuration not stated) | 4.138%
Cc1nc(CC2CCCN(Cc3nc4ccccc4c(=O)[nH]3)C2)no1 (configuration not stated) | -3.308%
O=C(Nc1ccc(-n2ccnc2)c(F)c1)C1CCN(C(=O)C2CC2)CC1 | -14.41%
Nc1nc2c(c(NC(=O)Nc3ccccc3)n1)CCCC2 | -9.493%
COCCCNC(=O)Cn1nnc(-c2cc3ccccc3o2)n1 | -9.995%
CS(=O)(=O)NCc1cn2c(n1)CN(Cc1ccoc1)CC2.O=C(O)C(F)(F)F | 2.843%
Cc1ncccc1C(=O)NC1CC(=O)N(CC(F)(F)F)C1 (configuration not stated) | -0.2034%
CCC[C@@H]1CN(C(=O)c2cc(-c3cccs3)n(C)n2)C[C@H]1NS(C)(=O)=O | 96.45%
Cc1nc(C(=O)N2CCN(C(C)c3ccccc3F)CC2)cs1 (configuration not stated) | -7.061%
Cc1nc(CC2CCCN(Cc3nc(N)c4ccccc4n3)C2)no1 (configuration not stated) | -1.933%
C[C@@H]1CN(C(=O)c2cc(COc3ccc4c(c3)OCO4)[nH]n2)C[C@H](C)O1 | -15.32%
CCC(O)Cn1nc(CCSC)nc1-c1ccc2c(c1)OCCO2 (configuration not stated) | -7.02%
Cc1csc(C(=O)N2CCC(O)(CN3CCc4ccccc4C3)C2)c1 (configuration not stated) | 114.3%
